# Assay results taken from the supplement of paper PMC6555819.
# Key:
# Assay in all cases: PBM binding z-score (relative to random genomic background probes); higher = stronger binding; sequences stand for … in GC…GCGATTGACAGCGTAGAATGAAGG
# [1] = tested on: FXR:RXRa (NR concentration 270 nM, RXRa partner concentration 90 nM)
# Outline: (§1)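 Binding z-scores take random background probes as their reference. They come from custom Agilent 4×180K protein-binding microarrays incubated 1 h with ligand-free nuclear receptor dimers, with antibodies against each partner (one per run) detecting binding. Scanned fluorescence was regression-normalized.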
# [2] = tested on: LXRa:RXRa (NR concentration 270 nM, RXRa partner concentration 90 nM)
# Outline: as §1
# [3] = tested on: LXRa homodimer (NR concentration 270 nM)
# Outline: as §1
# [4] = tested on: LXRb:RXRa (NR concentration 270 nM, RXRa partner concentration 90 nM)
# Outline: as §1
# [5] = tested on: LXRb homodimer (NR concentration 270 nM)
# Outline: as §1
# [6] = tested on: PPARa:RXRa (NR concentration 270 nM, RXRa partner concentration 90 nM)
# Outline: as §1
# [7] = tested on: PPARg:RXRa (NR concentration 180 nM, RXRa partner concentration 90 nM)
# Outline: as §1
# [8] = tested on: PPARg:RXRa 270nM:90nM, anti-RXR (NR concentration 270 nM, RXRa partner concentration 90 nM)
# Outline: as §1
# [9] = tested on: PPARg:RXRa 30nM:10nM, anti-RXR (NR concentration 30 nM, RXRa partner concentration 10 nM)
# Outline: as §1
# [10] = tested on: PPARg:RXRa 90nM:30nM, anti-RXR (NR concentration 90 nM, RXRa partner concentration 30 nM)
# Outline: as §1
# [11] = tested on: PPARg:RXRa DBDmut IVT, anti-RXR (DBD mutation: RXRa K156A/R161A, NR concentration 270 nM, RXRa partner concentration 90 nM)
# Outline: as §1
# [12] = tested on: PPARg:RXRa IVT, anti-PPARg (NR concentration 270 nM, RXRa partner concentration 90 nM)
# Outline: as §1
# [13] = tested on: PPARg DBDmut:RXRa IVT, anti-PPARg (DBD mutation: PPARg1 K132A/R137A, NR concentration 270 nM, RXRa partner concentration 90 nM)
# Outline: as §1
# [14] = tested on: PPARg DBDmut IVT, anti-PPARg (DBD mutation: PPARg1 K132A/R137A, NR concentration 270 nM)
# Outline: as §1
# [15] = tested on: PPARg homodimer (NR concentration 180 nM)
# Outline: as §1
# [16] = tested on: PXR:RXRa (NR concentration 270 nM, RXRa partner concentration 90 nM)
# Outline: as §1
# [17] = tested on: PXR homodimer (NR concentration 270 nM)
# Outline: as §1
# [18] = tested on: RARa:RXR (NR concentration 270 nM, RXRa partner concentration 90 nM)
# Outline: as §1
# [19] = tested on: RARa homodimer (NR concentration 270 nM)
# Outline: as §1
# [20] = tested on: RARb:RXRa (NR concentration 270 nM, RXRa partner concentration 90 nM)
# Outline: as §1
Sequence,PBM binding z-score [1],PBM binding z-score [2],PBM binding z-score [3],PBM binding z-score [4],PBM binding z-score [5],PBM binding z-score [6],PBM binding z-score [7],PBM binding z-score [8],PBM binding z-score [9],PBM binding z-score [10],PBM binding z-score [11],PBM binding z-score [12],PBM binding z-score [13],PBM binding z-score [14],PBM binding z-score [15],PBM binding z-score [16],PBM binding z-score [17],PBM binding z-score [18],PBM binding z-score [19],PBM binding z-score [20]
CCTAGTTGGTCAGGAGGGCACACACCGGATATGA,0.184,0.335,0.0656,0.24,-0.0952,0.641,0.988,0.912,0.0866,0.594,0.374,1.62,-0.178,-0.301,1.22,0.369,0.17,0.233,0.714,1.71
CCTTACGGGACACTGACAGGTTATAGCATTTGGA,-0.0808,-0.0885,0.186,0.0675,-0.248,-0.0851,0.499,-0.397,0.123,-0.284,0.975,0.149,0.162,-0.682,-0.0979,-0.2,0.162,-0.0303,0.647,0.42
AAAACGAGGGCACGCTGAGTTGATAGCAGAGTAG,0.97,0.877,-0.416,0.344,-0.954,2.42,2.99,2.58,0.579,1.87,5.62,5.01,-0.17,0.145,0.283,1.5,0.139,0.828,-0.23,2.65
AGAATGAGGTTACCAAAGCTCAGGGAAACGCTTG,1.93,3.99,-0.0854,1.96,-0.341,3.46,2.2,2.57,0.532,1.81,3.42,3.11,0.652,0.289,0.125,0.966,-0.338,1.77,-0.239,2.15
GCTATTAGTTGAAAGGGGAACCGAATGATTCTCG,0.138,0.218,-0.112,-0.0843,-0.157,0.798,1.19,3.07,1.25,2.62,0.8,0.272,-0.324,-0.088,0.558,-0.107,0.237,0.154,0.912,0.185
CCTCGGAGGACAGAACGTCAGAGCTGTCCGCTTT,-0.455,-0.498,-0.707,-1.16,-1.1,-1.32,-0.391,-1.32,-1.28,-1.56,-0.575,-0.846,-2.12,-1.43,-1.05,-1.12,-0.765,-1.04,-0.587,0.103
CCTAGCTGGCCAATCTGGGTCACTCAAGGCTTGA,0.656,0.35,-0.714,0.665,-1.32,2.6,1.43,1.89,-0.389,1.26,3.93,4.25,-0.85,-1.11,-0.162,0.708,-0.934,1.02,-1.02,1.09
TTACCAAGGGGAAAGGTCGTTGATGCACGCCTTG,1.39,1.85,-0.0678,1.81,-0.739,3.79,5.27,6.57,4.47,6.82,0.296,2.61,0.358,0.0839,1.27,2.44,0.149,2.73,-0.553,1.77
CTACCAAGGTGAACAAGGTCGTTGAGTACTATTC,1.64,1.36,0.0569,1.83,-0.22,2.53,1.04,1.24,0.0413,0.542,2.21,2.45,-0.822,-0.624,0.759,3.07,6.86,2.48,0.402,2.24
TAATATAGGTAAAAGGTGAAAGTCGGTGTGGTAA,1.84,2.01,0.364,2.04,0.134,6.16,10.5,9.06,9.53,10.1,7.05,6.22,2.17,1.62,2.02,1.8,0.982,3.16,1.75,1.94
GCTTGTAGATCAAGGTGAAGAAAGACTAAGCTAA,-0.249,-0.317,-0.489,-0.225,-0.819,0.597,0.122,0.939,0.103,0.281,1.63,1.6,-0.514,-0.503,-0.575,-0.352,-0.243,-0.339,-0.424,0.0933
CGTCCAAGGTCGGCAGGTCAGTGAAAGCGACGTG,1.48,0.7,-0.723,0.338,-1.39,1.95,-0.15,0.764,-0.459,-0.168,-0.305,0.214,-0.718,-1.66,0.288,1.23,-0.703,1.88,-0.686,3.17
TTGAGTAGGTTAGTCGGGGCATTCAGCCAACATA,0.205,0.325,0.413,0.932,0.285,1.11,0.307,0.997,0.398,0.742,3.52,3.36,0.385,0.257,0.88,0.618,0.715,0.545,0.987,0.733
GCTATTACTTGAAAGGGCAACCGAATGATTCTCG,0.128,0.738,0.277,0.831,0.248,1,0.583,0.184,0.177,0.0562,0.661,0.239,-0.509,0.326,0.811,0.499,-0.0796,0.627,0.826,2.17
